# High-throughput results as filed in PubChem BioAssay.
# DAX1 inh-1: NR0B1 (DAX1) inhibition | 340,000 tested, 0.99% active | inhibition, % at 6.75 µM | HEK293 Gal4-DAX1 luciferase reporter, luminescence | P51843 | AID 504766;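 active means inhibition above the mean over all tested compounds plus 3 SD, cut at about 4.2% in these data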;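 further: 0% = DAX1-transfected cells with DMSO and 100% = empty-vector control cells with DMSO; inhibition shows as a rise in luminescence from relieved DAX1 repression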
# Target sequence (P51843 207-470 limits assumed): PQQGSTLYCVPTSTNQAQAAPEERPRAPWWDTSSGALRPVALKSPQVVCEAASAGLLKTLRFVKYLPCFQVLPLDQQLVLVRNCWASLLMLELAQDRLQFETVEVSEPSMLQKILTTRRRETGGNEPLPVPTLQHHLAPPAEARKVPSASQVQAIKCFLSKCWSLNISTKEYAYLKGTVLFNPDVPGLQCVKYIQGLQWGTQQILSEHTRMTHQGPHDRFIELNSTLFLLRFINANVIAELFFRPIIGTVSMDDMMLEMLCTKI
# hcDAF12 agonist: activators of H. contortus DAF-12 nuclear receptor | 370,000 tested, 1.4% active | activation, % at 6.8 µM | HEK293 hcDAF-12 lit1-tk-luc reporter, luminescence; 0% DMSO, 100% Δ7-dafachronic acid;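 active means activation above the mean of all tested compounds plus 3 SD, cut at about 5.5% in these data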;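 further: 100% = response to 3 µM Δ7-dafachronic acid high control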
# SMARCA2 act: increases SMARCA2 function in MMTV reporter cells; MG213 cells, MMTV-luciferase reporter, dexamethasone, overnight; activation, % at 9.1 µM; 370,000 tested, 1% active; AID 652017; in the data active means activation above about 7.8%;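 further: 0% = vehicle wells and 100% = reference activator wells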
# ssDAF-12 act: activates DAF-12 receptor from parasite S. stercoralis; HEK293 ssDAF-12/GRIP1 lit1-tk-luc reporter, luminescence; % of 3 µM dafachronic acid response; 370,000 tested, 1% active; activation, % at 6.8 µM; AID 652126;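 active means activation above the mean over all tested compounds plus 3 SD, cut at about 0.9% in these data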;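 further: 0% = DMSO-only wells and 100% = 3 µM delta7-dafachronic acid wells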
# hgDAF-12 ag: agonists of H. glycines DAF-12 nuclear receptor; HEK293 GAL4-hgDAF12 UAS-luciferase reporter, agonist luminescence; normalized to butyrate control; activation, % at 6.8 µM; 370,000 tested, 1.8% active;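 active means activation above a cutoff set at the mean of all screened compounds plus 3 SD, cut at about 10% in these data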;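 further: 0% = DMSO wells and 100% = sodium butyrate wells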
# DAX1 inh-2: inhibitors of DAX1 repression of SF-1 activated StAR promoter | HEK293T StAR-luciferase reporter, SF-1/DAX-1 repression relief | inhibition, % at 6.8 µM | 370,000 tested, 1.1% active;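 active means inhibition above the mean over all tested compounds plus 3 SD, cut at about 3.6% in these data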;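 further: 0% = DAX-1 cells with DMSO and 100% = cells lacking DAX-1 with DMSO; higher inhibition means more luminescence from relief of DAX-1 repression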
# hgDAF12 ag: hgDAF-12 agonism, confirmation assay; shares compounds with hgDAF-12 ag; HEK293 GAL4-hgDAF12 luciferase reporter, agonist mode; percent of butyrate response; activation, % at 6.8 µM; 3,300 tested, 80% active;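 active means mean activation over triplicate wells above the hit cutoff derived from the earlier primary screen, cut at about 11% in these data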;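 further: 0% = DMSO low control and 100% = 2 mM sodium butyrate high control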
# LXRb DAF12 ctr: activates human LXR-beta, counter-screen for DAF-12 agonists; shares compounds with hgDAF-12 ag; AID 743051; 3,300 tested, under 10 active; activation, % at 6.8 µM; HEK293 Gal4-LXR luciferase reporter, 24 h;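 active means mean activation of the triplicate above a set limit carried over from the primary screen, none filed active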
# The depositor's hits bear a star; . = not tested or not shown. Only some compounds are listed: those with a hit (about 4.8% of all), similar ones and a draw of the others.
SMILES,DAX1 inh-1,hcDAF12 agonist,SMARCA2 act,ssDAF-12 act,hgDAF-12 ag,DAX1 inh-2,hgDAF12 ag,LXRb DAF12 ctr
Cc1ccc(NC(=O)C2CCN(c3nnc(-n4cccc4)s3)CC2)cc1C,.,-1.4,-3.1,-0.3,1.9,-0.3,.,.
Cc1cccc(CNC(=O)C2CCC(=O)N(C3CCCC3)C2)c1 (configuration not stated),1.1,-0.8,-1.9,-0.8,3.5,-0.5,.,.
COC(=O)c1ccnc(SCC(=O)c2ccccc2)c1,1.6,2.8,4.5,0.9,17.6*,2.5,14.4*,0.3
Cc1cc(C)cc(Nc2ccc(C(=O)O)cc2N)c1,-2.9,0.4,-1.0,-1.1,2.4,-0.2,.,.
COc1ccccc1NS(=O)(=O)c1ccc2oc(SC)nc2c1,-0.8,-2.6,-2.7,-1.7,-3.6,-0.1,.,.
COc1ccc(-c2coc3cc(O)c(OC)cc3c2=O)cc1,-0.2,1.4,6.1,0.0,9.9,0.1,.,.
CC(C)(C)C(=O)N/C(N)=N/c1nc2ccccc2o1,4.8*,5.1,0.9,1.5*,13.3*,2.3,14.9*,0.9
O=C(O)Cn1c2ccccc2c2ccccc21,2.0,-0.5,0.9,0.1,0.0,-0.2,.,.
CCOC(=O)[C@@]12CCC3=C1N(CCC3)C(=O)[C@H](CC(=O)NCCC(C)C)C2,.,-1.6,-3.2,-0.7,0.0,-1.7,.,.
COc1ccc(/C=N/NC(=O)c2ccc(Br)cc2)c(OC)c1,-0.1,0.4,3.4,-0.9,2.3,0.1,.,.
O=C(Oc1ccc2ccc(O)cc2c1)c1ccccc1Cl,1.9,3.6,4.3,-0.3,13.9*,0.8,7.4,0.4
CNc1oc(/C=C/c2ccccc2)nc1C#N,0.8,5.3,1.0,1.6*,13.4*,2.2,17.6*,0.6
COc1ccc(-c2ccc3oc(-c4ccsc4)cc(=O)c3c2)cn1,0.0,-1.0,4.3,-1.0,5.8,0.2,.,.
COc1ccc(N/C=C/C(=O)c2ccc(Cl)cc2)cc1,1.1,2.9,4.8,0.5,13.3*,3.6,15.5*,0.9
COc1ccc2c(c1OC)C(=O)N(c1cccc(C)c1)C2,1.5,5.6,7.2,1.3*,13.3*,3.6*,16.2*,0.7
COc1ccccc1/C=C/C(=O)Nc1ccc2c(c1)OCCO2,-2.1,5.3,6.6,0.3,17.0*,2.8,18.4*,0.8
NS(=O)(=O)c1cc(C(=O)OC2CCOC2=O)ccc1Cl (configuration not stated),0.4,-1.0,0.1,-0.9,1.3,1.1,.,.
c1ccc(OCCSc2nnnn2-c2ccccc2)cc1,1.6,4.0,6.2,0.2,16.0*,2.6,19.4*,0.8
COc1ccc(NC(=O)C(C)N=C2NS(=O)(=O)c3ccccc32)cc1S(N)(=O)=O (configuration not stated),1.0,1.2,-3.1,-0.9,15.0*,2.2,-1.6,0.0
C(=C\c1nnc(-c2cccs2)o1)/c1ccccc1,2.7,4.0,6.8,-0.2,18.0*,3.7*,15.7*,0.7
Cc1ccc(-c2nc(-c3ccncc3)no2)cc1C,4.0,2.3,6.3,0.5,17.6*,1.8,18.6*,0.9
O=C(N=C1SCC(=O)N1c1ccccc1Cl)c1ccccc1,0.7,3.2,3.4,0.8,16.6*,2.2,9.3,0.8
O=C(O)c1cc(N/N=C/C=C/c2ccccc2[N+](=O)[O-])ccc1Cl,2.4,4.2,7.6,0.0,13.3*,2.5,-0.3,0.0
COc1cc(SC)ccc1C(=O)Nc1cccc(C)n1,1.9,2.4,4.2,-0.6,15.9*,4.0*,12.4*,0.8
O=C(COC(=O)c1ccccc1Cc1ccccc1)Nc1ccc(SC(F)F)cc1,1.4,2.8,1.6,-0.4,14.5*,2.6,17.3*,0.5
SMILES,DAX1 inh-1,hcDAF12 agonist,SMARCA2 act,ssDAF-12 act,hgDAF-12 ag,DAX1 inh-2,hgDAF12 ag,LXRb DAF12 ctr
COc1ccc(CCNc2nc3ccccc3n3cnnc23)cc1OC,2.7,-0.1,0.2,-0.9,-2.0,0.1,.,.
CN(C)CCNc1ncnc2c1ncn2[C@H]1CN(Cc2cccnc2)C[C@@H](CO)O1,.,0.5,-5.3,-0.9,23.7*,1.0,-1.1,0.0
CC(C)(C)c1ccc(/C=C/C(=O)Nc2cccnc2)cc1,2.1,3.6,2.8,-0.2,15.7*,2.2,13.5*,0.8
Cc1c[nH]c2cccc(-c3ccc(Cl)cc3Cl)c12,.,-2.5,2.7,-0.8,1.8,0.0,.,.
COc1ccccc1C(=O)N/N=C(\C)CC(=O)Nc1ccc2c(c1)OCCO2,-1.9,1.9,0.1,0.5,2.6,0.4,.,.
Cc1ccc(Cn2nnc3c2-c2ccccc2S(=O)(=O)N(C(C)(C)C)C3)cc1,.,-2.0,-0.4,-1.6,0.4,-1.0,.,.
O=C(CSc1nc2ccccc2nc1N1CCOCC1)N1CCN(c2cccc(C(F)(F)F)c2)CC1,.,-4.6,-7.3,-2.2,8.8,-2.4,.,.
COC(=O)C1=C(C)N(Cc2ccccc2C(F)(F)F)C(=NCc2ccccc2C(F)(F)F)NC1c1cccc(C(F)(F)F)c1 (configuration not stated),.,2.3,-0.9,-1.0,0.8,-0.4,.,.
O=C(Nc1ccccc1F)c1ccc(CSc2ncccn2)cc1,0.5,4.0,2.3,0.1,16.4*,2.9,14.7*,0.6
O=C(NCC1CC1)c1ccc2c3n(nc2c1)-c1ccccc1CO3,-1.5,4.2,6.9,0.7,14.1*,3.1,17.2*,1.0
Nc1ccc(CCNc2ncnc3c2ncn3[C@@H]2O[C@H](CO)[C@@H](O)[C@H]2O)cc1,-1.0,-0.4,-2.9,-1.9,-2.9,1.2,.,.
CC(CCN1CCC(C(O)(c2ccccc2)c2ccccc2)CC1)Oc1cccc(Br)c1 (configuration not stated),.,2.7,-4.3,-0.4,1.9,-1.2,.,.
CCc1ccc(/C=N\NC(=O)c2ccc(Br)o2)s1,2.2,2.8,7.4,-0.4,15.5*,3.3,12.6*,0.4
C/C(=N/NC(=O)c1ccccc1)C1=C(O)CC(C)(C)CC1=O,1.9,3.5,4.7,-0.9,14.3*,1.8,3.2,0.2
O=C(c1cc(-c2ccc(Br)cc2)on1)N1CCCC1,1.5,3.7,5.4,0.8,18.6*,2.6,14.8*,0.9
C=CCN1CC(COc2ccc(OC)cc2)OCCS1(=O)=O (configuration not stated),.,-0.3,-2.3,-0.8,-1.2,2.3,.,.
